# PubChem BioAssay (Tox21)
# Records with an inconclusive call do not appear. Where a call stands in place of a potency, no number is given. Active and inactive are the calls of the source. Unless noted, the call rests on the fitted dose curve; in most records, active means well fitted curve in the direction sought with a large enough effect in the repeat runs; inconclusive means weak or mixed curves; inactive means no such curve, though single readings can be large; an effect the other way counts as inactive or inconclusive.
# Columns and labels:
# [1] = qHTS assay to identify small molecule antagonists of the retinoid acid receptor (RAR) signaling pathway - cell viability counter screen (AID 1159551); further: nearly all actives have a fitted effect of over 35% in size; further: potency means the concentration at half of the fitted maximal effect
# In short: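 In this counter screen, the RARE-luciferase line C3RL4 was exposed for 6 h at 37 C and 5% CO2 to compounds with retinol at 1 uM final. Cellular ATP, read by luminescence, served as the viability measure.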
# [2] = qHTS assay to identify small molecule antagonists of the retinoic acid receptor (RAR) signaling pathway (AID 1159552; further: nearly all actives have a fitted effect of over 50% in size; further: potency means the concentration at half of the fitted maximal effect)
# In short: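 Luminescence from a RARE luciferase reporter in C3RL4 cells served as read-out. Cells received compounds together with 1 uM final retinol and incubated 6 hr at 37 C before detection reagent was added for 30 min at room temperature.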
# [3] = qHTS assay to identify small molecule agonists of the retinoic acid receptor (RAR) signaling pathway (AID 1159553); further: potency means the concentration at half of the fitted maximal effect
# In short: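 In this cell-based screen, 1,000 C3RL4 cells per well were cultured overnight, dosed with test chemicals in DMSO for 6 hr, and assessed for RARE luciferase luminescence.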
# [4] = qHTS assay to identify small molecule antagonists of the estrogen related receptor (ERR) signaling pathway from Tox21 library - cell viability counter screen (AID 1224834); further: nearly all actives have a fitted effect of over 30% in size; further: potency means the concentration at half of the fitted maximal effect
# In short: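 Counter screen run in ERR cells (2,000 cells/well): cells pre-incubated 6 h, then treated with compounds for 17.5 h at 37 C. Fluorescence was read 30 min after CellTiter-Fluor addition.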
# [5] = qHTS assay to identify small molecule antagonists of the estrogen related receptor (ERR) signaling pathway - cell viability counter screen (AID 1224818); further: series mostly up to about 46 µM
# In short: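 Viability of ERR cells, CellTiter-Fluor fluorescence; 17.5 h compound exposure at 37 C, DMSO vehicle; 30 min reagent incubation at 37 C/5% CO2.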
# [6] = qHTS assay to identify small molecule antagonists of the estrogen related receptor (ERR) signaling pathway (AID 1224819; further: nearly all actives have a fitted effect of over 50% in size; further: potency means the concentration at half of the fitted maximal effect)
# In short: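 Seed ERR cells 2,000/well; rest 6 h at 37 C/5% CO2; pin compounds in DMSO; incubate 18 h at 37 C; add One-Glo; wait 30 min at room temperature; measure luminescence.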
# [7] = qHTS assay to identify small molecule agonists of the estrogen related receptor (ERR) signaling pathway (AID 1224820)
# In short: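 An ERR cell line provided by NTP was seeded at 2,000 cells per well and allowed to settle for 6 h before compounds in DMSO were added. After 18 h at 37 C, luciferase activity was measured by One-Glo luminescence.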
# [8] = tested on: estrogen-related receptor alpha (ERRalpha) with PGC-1alpha coactivator, human; assay: qHTS assay to identify small molecule antagonists of the estrogen related receptor signaling pathway with the pleiotropic PPARgamma coactivator (PGC) (AID 1224821; calls by dose curve;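 further: series mostly up to about 46 µM; lower luminescence signal means antagonism of PGC/ERR signalling; nearly all actives have a fitted effect of over 50% in size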)
# In short: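 A PGC/ERR cell line supplied by NTP is seeded, allowed 6 h at 37 C, and treated with test compounds in DMSO for 18 h. Signal is then measured as luciferase luminescence using One-Glo.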
# [9] = qHTS assay to identify small molecule agonists of the estrogen related receptor signaling pathway with the pleiotropic PPARgamma coactivator (PGC) (AID 1224823)
# In short: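 Compounds dissolved in DMSO are added by pin tool to PGC/ERR cells that have settled for 6 h, and incubation continues 18 h at 37 C. Reporter output is measured as One-Glo luminescence.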
compound,measurement,setting,value
CC(=O)[C@H]1CC[C@H]2[C@@H]3C=CC4=CC(=O)CC[C@@]4(C)[C@@H]3CC[C@]12C,Potency,[1],inactive
same,Potency,[2],inactive
same,Potency,[3],inactive
O=C(CCCN1CCN(c2ccc(F)cc2)CC1)NC1c2ccccc2CSc2ccccc21 (configuration not stated),Potency,[1],inactive
same,Potency,[4],inactive
CC1CC(=O)NN=C1c1ccc(NCC(C)(C)NCC(O)COc2cc(Cl)ccc2C#N)cc1 (configuration not stated),Potency,[1],inactive
same,Potency,[2],inactive
same,Potency,[3],inactive
same,Potency,[4],inactive
CNC(=S)NC,Potency,[1],inactive
same,Potency,[2],inactive
same,Potency,[4],inactive
CCCCC(=O)O[C@]1(C(=O)CO)CC[C@H]2[C@@H]3CCC4=CC(=O)CC[C@]4(C)[C@H]3[C@@H](O)C[C@@]21C,Potency,[1],inactive
same,Potency,[2],inactive
same,Potency,[3],inactive
same,Potency,[4],inactive
COc1cc2c(cc1OC)-c1cc(=Nc3c(C)cc(C)cc3C)n(C)c(=O)n1CC2,Potency,[1],inactive
same,Potency,[2],inactive
same,outcome,[5],inactive
same,Potency,[6],17.4 µM (active)
same,outcome,[7],inactive
same,Potency,[8],inactive
same,Potency,[9],inactive
Fc1ccccc1[C@@H](F)COC1CCC(Nc2ncnc3[nH]ncc23)CC1 (some centres not stated),Potency,[1],inactive
same,Potency,[2],inactive
same,Potency,[3],inactive
same,Potency,[4],30.6 µM (active)
CC1CC(O)CC(C)(C)C1 (configuration not stated),Potency,[1],inactive
same,Potency,[2],inactive
same,Potency,[3],inactive
same,Potency,[4],inactive
CCCCC1C(=O)N(c2ccccc2)N(c2ccc(O)cc2)C1=O (configuration not stated),Potency,[2],inactive
same,Potency,[4],18.8 µM (active)
C=CCNc1nc(NCC=C)nc(N2CCN(C(c3ccc(F)cc3)c3ccc(F)cc3)CC2)n1,Potency,[1],inactive
same,Potency,[2],inactive
same,Potency,[3],inactive
same,Potency,[4],inactive
CCCCN(CCCC)CCCOC(=O)c1ccc(N)cc1,Potency,[1],inactive
same,Potency,[2],inactive
same,Potency,[3],inactive
same,Potency,[4],inactive
O=C(Nc1ccccc1)Nc1ccccc1,Potency,[1],inactive
same,Potency,[2],inactive
same,Potency,[3],2.18 µM (active)
same,Potency,[4],inactive
COC(=O)[C@@H]1CC2=CC(=O)CC[C@]2(C)[C@@]23O[C@@H]2C[C@@]2(C)[C@@H](CC[C@@]24CCC(=O)O4)[C@H]13,Potency,[1],inactive
same,Potency,[2],inactive
same,Potency,[3],inactive
same,Potency,[4],inactive
O=C(CS)OCCOC(=O)CS,Potency,[1],inactive
same,Potency,[2],27.3 µM (active)
same,Potency,[3],inactive
CCc1nn(CCCN2CCN(c3cccc(Cl)c3)CC2)c(=O)n1CCOc1ccccc1,Potency,[1],inactive
same,Potency,[4],29.8 µM (active)
OCCSc1ccccc1,Potency,[1],inactive
same,Potency,[4],inactive
Cc1cc(O)c(C(C)C)cc1Cl,Potency,[1],inactive
same,Potency,[2],inactive
same,Potency,[3],inactive
same,Potency,[4],inactive
CC(C)(C)CC(C)(C)c1ccc(OCCO)cc1,Potency,[1],inactive
same,Potency,[2],inactive
same,Potency,[3],inactive
same,Potency,[4],48.3 µM (active)
CNCCCC1c2ccccc2C=Cc2ccccc21,Potency,[1],inactive
same,Potency,[2],23.7 µM (active)
same,outcome,[5],inactive
same,Potency,[6],inactive
same,outcome,[7],inactive
same,Potency,[8],inactive
same,Potency,[4],29.8 µM (active)
Cc1occc1C(=O)Nc1ccc(C(=O)N2CCC(F)(F)/C(=C\C(=O)N3CCC(N4CCCCC4)CC3)c3ccccc32)cc1,Potency,[1],inactive
same,Potency,[2],inactive
same,Potency,[3],inactive
CSc1ccc(Oc2ccc(S(N)(=O)=O)cc2CN(C)C)cc1C,Potency,[1],inactive
same,Potency,[4],inactive
CCOC(=O)c1ccccc1C,Potency,[1],inactive
same,Potency,[2],inactive
same,Potency,[3],inactive
same,Potency,[4],inactive
CN(C)CCOC1=Cc2ccccc2Sc2ccc(Cl)cc21,Potency,[1],inactive
same,Potency,[3],inactive
same,Potency,[4],inactive
CCC(C(=O)OCCOCCN(CC)CC)c1ccccc1 (configuration not stated),Potency,[1],inactive
same,Potency,[2],inactive
same,Potency,[3],inactive
same,Potency,[4],inactive
C[C@@H]1C[C@H]2[C@@H]3CCC4=CC(=O)C=C[C@]4(C)[C@@]3(F)[C@@H](O)C[C@]2(C)[C@H]1C(=O)CO,Potency,[1],inactive
same,Potency,[2],inactive
same,Potency,[3],inactive
C[Si](NC1CCCCC1)(NC1CCCCC1)NC1CCCCC1,Potency,[1],inactive
same,Potency,[2],inactive
same,Potency,[3],inactive
same,Potency,[4],inactive
CCCc1c(OCCCOc2ccc(OCC(=O)O)cc2)ccc(C(C)=O)c1O,outcome,[5],inactive
same,Potency,[6],inactive
same,outcome,[7],inactive
same,Potency,[8],inactive
same,Potency,[9],inactive
same,Potency,[4],inactive
CC[C@H](NC(=O)c1cc(F)ccc1NS(=O)(=O)c1cccc2cccnc12)c1ccccc1,Potency,[1],inactive
same,Potency,[2],inactive
same,Potency,[3],inactive
Cc1cc2nc3ccc(=[N+](C)C)cc-3sc2cc1N,Potency,[1],26.6 µM (active)
same,Potency,[2],inactive
same,Potency,[3],1.88 µM (active)
same,Potency,[4],2.66 µM (active)
CC1=C(/C=C/C(C)=C\C=C\C(C)=C\C(=O)O)C(C)(C)CCC1,Potency,[1],inactive
same,Potency,[2],inactive
same,Potency,[3],0.0686 µM (active)
same,Potency,[4],54.5 µM (active)
COc1cc2ncnc(Nc3ccc(F)c(Cl)c3)c2cc1OCCCN1CCOCC1,Potency,[4],21.1 µM (active)
CCOC(=O)/C=C/C(=O)O,Potency,[1],inactive
same,Potency,[4],inactive
CC1(C)C2=CCCC(C)(C)[C@]23CC[C@H]1C3,Potency,[1],inactive
same,Potency,[2],inactive
same,Potency,[3],inactive
same,Potency,[4],inactive
COCc1c(C(C)C)nc(C(C)C)c(/C=C/[C@@H](O)C[C@@H](O)CC(=O)O)c1-c1ccc(F)cc1,Potency,[1],inactive
same,Potency,[2],inactive
same,Potency,[3],inactive
same,Potency,[4],inactive
C(=C\c1ccccc1)/CN1CCN(C(c2ccccc2)c2ccccc2)CC1,outcome,[5],inactive
same,Potency,[4],inactive
COc1cc2c(N3CCN(C(=O)Nc4ccc(OC(C)C)cc4)CC3)ncnc2cc1OCCCN1CCCCC1,Potency,[1],inactive
same,Potency,[3],inactive
same,Potency,[4],29.8 µM (active)
CCCCCC=CCC=CCCCCCCCC(=O)OCC,Potency,[1],inactive
same,Potency,[4],inactive
CC(C)C(OC(=O)c1ccccc1)C(C)(C)COC(=O)c1ccccc1 (configuration not stated),Potency,[1],inactive
same,Potency,[2],inactive
same,Potency,[4],inactive
